Results filed as inconclusive are left out. A number with no mark means an inactive call. Calls of active or inactive are those of the source. The call rests on the fitted dose curve; in most records, active means well fitted inhibition curve with a large enough effect; inconclusive means small, poorly fitted or top-dose-only effect; inactive means flat fitted curve, though single readings scatter.
Each compound was assayed on KB-3-1 (assay: Cytotoxic Profiling of Annotated Libraries Using Quantitative High-Throughput Screening (AID 1296008; further: nearly all actives have a fitted effect of over 60% in size)). Conditions: Five cell lines viability, CellTiter-Glo ATP luminescence, 48-72 h; max response: hits give low values.
In short: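 Cells exposed to compounds for 48 or 72 hr at 37 degrees Celsius. Viability read as ATP-coupled luminescence with CellTiter-Glo after 10 min at room temperature.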
On the % scale 0 is the no-effect control and ±100 the full control effect.

SMILES | outcome | max response [%]
C/C(=C\CCC1(C)C2CCC(C2)C1(C)O)C(=O)O (stereo not drawn) | inactive | 
CC(=O)O[C@@H]1c2c3c(cc(O)c2C(=O)O[C@@H]1C)O[C@@]1(C)[C@@H](O)C[C@H]2C(C)(C)C(=O)C=C[C@]2(C)[C@@H]1C3 | inactive | 
COc1ccccc1Oc1ccc(N(Cc2cccnc2)S(=O)(=O)CC(F)(F)F)cc1 |  | -5.75
CC(C)C(NC(=O)c1ccc2ccccc2n1)C(=O)NC(CC(=O)O)C(=O)COc1c(F)cccc1F (stereo not drawn) |  | 2.53
CC(C)=CCC[C@](C)(O)[C@H]1CC[C@]2(C)[C@@H]1[C@H](O)CC1[C@@]3(C)CC[C@H](O)C(C)(C)C3[C@@H](O[C@@H]3O[C@H](CO)[C@@H](O)[C@H](O)[C@H]3O[C@@H]3OC[C@@H](O)[C@H](O)[C@H]3O)C[C@]12C (stereo partly drawn) | inactive | 
C=CC[C@]12C[C@@H](OC)C(=O)C(OC)=C1O[C@@H](c1cc(OC)c3c(c1)OCO3)[C@@H]2C |  | -1.19
CC(C)O[C@@H]1O[C@H](CO)[C@@H](O)[C@H](O)[C@H]1O |  | 2
C[C@@H]1CN(Cc2ncccn2)C[C@H]1c1nc2c(cnn2C2CCOCC2)c(=O)[nH]1 |  | -1.41
CN[C@H](CC(C)C)C(=O)N[C@H]1C(=O)N[C@@H](CC(N)=O)C(=O)N[C@H]2C(=O)N[C@H]3C(=O)N[C@H](C(=O)N[C@H](C(=O)O)c4cc(O)cc(O)c4-c4cc3ccc4O)[C@H](O[C@H]3C[C@](C)(N)[C@@H](O)[C@H](C)O3)c3ccc(c(Cl)c3)Oc3cc2cc(c3O[C@@H]2O[C@H](CO)[C@@H](O)[C@H](O)[C@H]2O[C@H]2C[C@](C)(NCc3ccc(-c4ccc(Cl)cc4)cc3)[C@@H](O)[C@H](C)O2)Oc2ccc(cc2Cl)[C@H]1O | inactive | 
C=C1CC[C@H]2[C@@](C)(CCC(O)[C@@]2(C)CO)[C@@H]1CCC1=CCOC1=O (stereo partly drawn) |  | -26.3
CC1CCC2(C=O)C(CO)=CCCC2C1(C)CC(=O)O (stereo not drawn) |  | 2.85
C=CC1(C)C=C2CCC3C(C)(C)C(O[C@@H]4O[C@@H](CO)[C@H](O)[C@H]4O)CCC3(C)C2CC1O[C@@H]1O[C@H](C)[C@H](O)[C@H](O)[C@H]1O (stereo partly drawn) |  | -11.1
C/C(=C\CC[C@@H](C)[C@H]1CC(O)[C@@]2(C)C3CC[C@H]4C(C)(C)[C@@H](OC5OCC(O)C(O)C5OC5OC(CO)C(O)C(O)C5O)CC[C@@]45C[C@@]35CC(O)[C@]12C)C(=O)O (stereo partly drawn) |  | 6
CC(C)(C)NCCCNC(=O)c1cccc(Br)c1 |  | 6.67
CC(=O)OC1C[C@]2(C)C(O)CC(C)=C[C@H](OC(=O)c3ccc(O)cc3)C2[C@]1(O)C(C)C (stereo partly drawn) |  | 4.36
C=C1CC[C@@H]2[C@](C)(CO[C@@H]3O[C@H](CO)[C@@H](O)[C@H](O)[C@H]3O)[C@H](O)CC[C@@]2(C)[C@@H]1C/C=C1/C(=O)OC[C@H]1O | inactive | 
COC(=O)/C=C/C12COC(C)(C)C1C(O)C(OC(C)=O)C1(C)C2CCC2(C)C(c3ccoc3)OC(=O)C3OC321 (stereo not drawn) |  | -5.77
CC1CC(=O)C2=C(CCC3(O)C(O)c4c(O)cccc4C(=O)C23O)C1 (stereo not drawn) |  | 6.8
COC(=O)c1ccccc1O[C@@H]1O[C@H](CO)[C@@H](O)[C@H](O)[C@H]1O[C@@H]1O[C@@H](C)[C@H](O)[C@@H](O)[C@H]1O |  | 3.4
CCc1ccc(Cc2ccc3c(c2)[C@]2(OC3)O[C@H](CO)[C@@H](O)[C@H](O)[C@H]2O)cc1 |  | -4.58
OC[C@H]1O[C@@H](Oc2ccccc2)[C@H](O)[C@@H](O)[C@@H]1O | inactive | 
COc1cc2c(cc1OC)CC(=O)N(CCCNC[C@H]1Cc3cc(OC)c(OC)cc31)CC2 | inactive | 
COc1cc(O)c([C@@H](CC(=O)N2CC(C)CC(C)C2)c2ccc3c(c2)OCO3)c(OC)c1 (stereo partly drawn) |  | -2.57
C=CC/C=C\C/C=C\CCCCCCCc1cccc(O)c1C(=O)O |  | 4.36
Cc1ccc(-c2ccc3c(ccc4sc5c(c43)NC[C@@H](C)NC5=O)n2)cn1 | inactive | 
C[C@@H]1C(=O)OC[C@H]2C(C(=O)O)=C[C@@H]3CC(C)(C)C[C@]312 |  | 5.81
C[C@H]1CC(=O)Nc2cccc(-c3cnn(C(C)(C)C)c3)c2N1 |  | -8.91
COC(=O)C(C)C1CCC2(C)C(=O)C=CC(C)(O)C2C1O (stereo not drawn) | inactive | 
